Bioassay records deposited in PubChem by University of Pittsburgh Molecular Library Screening Center.
HIV RNase H inh-1 – HIV-1 RT RNase H inhibitors, primary screen, biochemical, fluorescence; Gag-Pol polyprotein (Human immunodeficiency virus type 1 group M subtype B (isolate …; RT-RNase H RNA/DNA duplex cleavage; inhibition, % at 10 µM; hit rate 1.9% among 65,000; in the data active = inhibition above about 50%
HIV RNase H inh-2 – HIV-1 RT RNase H inhibitors, retest, confirmation, biochemical | shares compounds with HIV RNase H inh-1 | Recombinant RT RNase H, fluorescent RNA/DNA duplex cleavage | inhibition, % at 10 µM | hit rate 39% among 1,000; in the data active = inhibition above about 48%; inconclusive = no clear call, values can overlap the other calls
Numbers without * were called inactive. Many of the other results were omitted from the sample, so hits are more common in it than they were.

Results for CC(=O)c1c(C)[nH]c(C(=O)OCC(=O)Nc2cc(C(F)(F)F)ccc2N2CCOCC2)c1C ?
HIV RNase H inh-1: 1

What do the screens show for `CC(C)(C)c1[nH]nc2c1C(Cc1ccccc1)C(C#N)=C(N)O2` (configuration not stated)?
HIV RNase H inh-1: 3

How did C=CCn1sc(=N)c(C#N)c1N do in these assays?
HIV RNase H inh-1: 4

What do the screens show for `Cc1nnc(NC(=O)NCN2C(=O)C3C4C=CC(C4)C3C2=O)s1` (configuration not stated)?
HIV RNase H inh-1: -6

How did Cc1ccc(-n2nnnc2SCC(N)=O)c(C)c1 do in these assays?
HIV RNase H inh-1: -44

Results for Cc1ccc(-c2nnc(SCC(=O)Nc3ccc(S(=O)(=O)N4CCCCCC4)cc3)o2)cc1 ?
HIV RNase H inh-1: 65*; HIV RNase H inh-2: inconclusive

How did CC1CC(C)CN(C(=O)CSc2nnc(-c3ccc(F)cc3)o2)C1 (configuration not stated) do in these assays?
HIV RNase H inh-1: 82*; HIV RNase H inh-2: -5

What do the screens show for `Cc1ccc2oc(=O)c3cnn(CC(=O)NC4CCN(Cc5ccccc5)CC4)c3c2c1`?
HIV RNase H inh-1: -12

What do the screens show for `Cc1cc(C(F)F)n2ncc(C(=O)NCc3ccccc3)c2n1`?
HIV RNase H inh-1: -3

How did COC(=O)c1cc(N2C(=O)C3C(C2=O)C2(C)C=CC3(C)O2)ccc1Cl (configuration not stated) do in these assays?
HIV RNase H inh-1: 16

What do the screens show for `CCOC(=O)C(C)(C)C(=O)C(C)(C)C(O)c1ccccn1` (configuration not stated)?
HIV RNase H inh-1: -9

What do the screens show for `CCOC(=O)N1CCN(C(=O)CSc2nc3c(cnn3-c3ccc(Cl)cc3)c(=O)[nH]2)CC1`?
HIV RNase H inh-1: -5

Results for C/C(Cl)=C/Cn1c(SCCN2CCOCC2)nc2c1c(=O)[nH]c(=O)n2C ?
HIV RNase H inh-1: 6

Results for CCCn1c(=O)c2ccccc2n2c(SCc3cc(=O)n4ccsc4n3)nnc12 ?
HIV RNase H inh-1: -16

What do the screens show for `COc1ccc(N2CSC3=C(C#N)C(c4cc(OC)c(OC)cc4OC)CC(=O)N3C2)c(OC)c1` (configuration not stated)?
HIV RNase H inh-1: 86*; HIV RNase H inh-2: 73*

Results for O=C(CCCn1c(=O)c2ccccc2n(CC(=O)NCc2ccco2)c1=O)NCc1ccco1 ?
HIV RNase H inh-1: -5

How did CC(C)Cn1c(=O)c(C2=NS(=O)(=O)c3ccccc3N2)c(O)c2ccccc21 do in these assays?
HIV RNase H inh-1: -1

How did COc1ccc(OC)c(S(=O)(=O)Nc2ccc(O)c3ccccc23)c1 do in these assays?
HIV RNase H inh-1: 83*; HIV RNase H inh-2: inconclusive

Results for O=c1[nH]c2ccc(Br)cc2c(-c2ccccc2)c1N1CCOCC1 ?
HIV RNase H inh-1: -3

What do the screens show for `CC1(C)Cc2c(C#N)c(N3CCCC3)nc(-c3ccco3)c2CO1`?
HIV RNase H inh-1: 15

Results for COC(=O)COc1ccc(S(=O)(=O)Nc2ccc(NC(C)=O)cc2)cc1C ?
HIV RNase H inh-1: -16

How did COc1ccc(C2C(C#N)=C(N)OC(C(C)(C)C)=C2C#N)cc1OC (configuration not stated) do in these assays?
HIV RNase H inh-1: -2

What do the screens show for `Cc1ccc(S(=O)(=O)n2nc(-c3ccc(Cl)cc3)nc2NCc2ccco2)cc1`?
HIV RNase H inh-1: 10

How did CCSC1=C(C#N)C(c2cccc(O)c2)CC(=O)N1 (configuration not stated) do in these assays?
HIV RNase H inh-1: -8

What do the screens show for `CCCSc1nc2c(cnn2-c2ccc(Cl)cc2)c(=O)[nH]1`?
HIV RNase H inh-1: 56*; HIV RNase H inh-2: 67*

What do the screens show for `Cc1cc(C)n(CC2CC(=O)N(c3ccc(Cl)c(Cl)c3)C2=O)n1` (configuration not stated)?
HIV RNase H inh-1: 1

How did Cc1ccc(CNc2ccc(O)cc2)cc1 do in these assays?
HIV RNase H inh-1: 57*; HIV RNase H inh-2: 3

Results for COc1ccc2[nH]cc(CCN(C)C)c2c1 ?
HIV RNase H inh-1: -1

How did CCCc1n[nH]c2c1C(=O)C(C(=O)OC)C(C)(C)C2 (configuration not stated) do in these assays?
HIV RNase H inh-1: -9

Results for COc1ccc(-c2cc(C(=O)NCCc3ccccc3)no2)cc1OC ?
HIV RNase H inh-1: -6

What do the screens show for `CCOC(=O)c1cc(NC(=O)N2CCCCC2)c(C)nc1C`?
HIV RNase H inh-1: -13

How did O=C(NCCCn1ccnc1)c1cc2c(s1)CCCCC2 do in these assays?
HIV RNase H inh-1: 0

How did COc1ccc(C(=O)NCC23C=CC(O2)C2C(=O)N(Cc4ccccc4)C(=O)C23)cc1 (configuration not stated) do in these assays?
HIV RNase H inh-1: 1

What do the screens show for `CCOc1ccc(C(=O)Nc2cc(C)c3c(=O)oc4ccccc4c3n2)cc1`?
HIV RNase H inh-1: 65*; HIV RNase H inh-2: 20

Results for COC(=O)c1ccc(CSc2nnnn2-c2ccc(C)cc2C)o1 ?
HIV RNase H inh-1: -33
